Source: PubChem BioAssay AID624296 (National Center for Advancing Translational Sciences (NCATS), 2012)
Hit rate of the full screen: of about 350,000 compounds, about 9,900 (2.8%) were called active. Entries that show only a call come without a potency. Not shown: some 15% with an inconclusive outcome. Calls follow the shape of the dose curve; as a rule, active = well fitted activation curve with a large enough effect; inconclusive = small, poorly fitted or top-dose-only effect; inactive = no such curve, though single readings can be large or run the other way. Only a selection was taken, and actives are over-represented in it overall.

test: A quantitative high throughput screen for small molecules that induce DNA re-replication in MCF 10a normal breast cells.; also: nearly all actives have a fitted effect of over 50% in size; conditions: MCF 10A DNA re-replication, Hoechst nuclear intensity, 48 h; series mostly up to 46.1 µM
Potency is read from the fitted curve at half-maximal effect.

Row | SMILES | Potency
1 | Cc1cccc(C)c1Nc1nnc(SCC(=O)NCCCN2CCCC2=O)s1 | inactive
2 | CCCc1cc(=O)[nH]c(SCC(=O)Nc2ccc(S(=O)(=O)N3CCCC3)cc2)n1 | inactive
3 | CN(C)S(=O)(=O)c1cccc(-c2nn(-c3ccccc3)cc2/C=C2\SC(=S)N(CC(=O)O)C2=O)c1 | inactive
4 | O=C(Cc1nn[nH]n1)NCCC1=CCCCC1 | inactive
5 | O=C(c1ccc2c(c1)C(=O)N(Cc1ccncc1)C2=O)N1CCN(S(=O)(=O)c2ccc(OC(F)(F)F)cc2)CC1 | inactive
6 | Cc1nnc(NC(=O)c2ccc3nccnc3c2)s1 | inactive
7 | O=C1NN(c2ccccc2)C(=O)/C1=C/c1ccc(-c2cccc(C(=O)O)c2)o1 | inactive
8 | O=[N+]([O-])c1cccc(/C([O-])=C(/C(=S)Nc2ccccc2F)[n+]2ccccc2)c1 | inactive
9 | CN1CCN(C(=O)C2=C[C@H](c3ccc4c(c3)OCO4)C[C@H](OCc3ccc(CO)cc3)O2)CC1 | 8.2 µM (active)
10 | Cc1ccsc1C(=O)OCC(=O)NCCc1ccccc1 | inactive
11 | CCN(c1ccccc1)S(=O)(=O)c1cc(C(=O)NCc2ccccn2)ccc1C | inactive
12 | O=C(CSc1ccccc1)Nc1cc(Cl)ccc1Oc1ccccc1 | inactive
13 | COc1ccc(C(C)(C)C)cc1NC(=O)CCN1C(=O)C2CCCCC2C1=O (stereo not given) | inactive
14 | Cc1nc(SCC(=O)NC2CCCCC2C)c(C#N)c(C)c1C (stereo not given) | inactive
15 | O=C(CCl)Nc1ccc(Sc2ccc(NC(=O)CCl)cc2)cc1 | 6.51 µM (active)
16 | COc1ccccc1-c1nnc(-c2ccc(F)cc2)o1 | inactive
17 | CC(=O)c1cccc(OCC(=O)OCC(=O)Nc2cc(S(=O)(=O)N3CCCCC3)ccc2C)c1 | inactive
18 | COc1ccc(CNC(=O)c2cc3c(=O)n4ccccc4nc3n(CC3CCCO3)c2=N)cc1 (stereo not given) | 9.2 µM (active)
19 | Cc1c(C)n(Cc2ccc(Cl)cc2)c2ccc(C(=O)NCCCN3CCOCC3)cc12 | 23.1 µM (active)
20 | COc1ccccc1NC(=O)COC(=O)COc1ccccc1F | inactive
21 | COc1ccc(Sc2nc(-c3ccccc3)ncc2OC)cc1 | inactive
22 | CCN1CCC2(CC1)N=C(c1ccc(F)cc1)C(=S)N2C(=O)c1ccc(C)cc1 | 13 µM (active)

Row | SMILES | Potency
23 | N#Cc1c(-c2ccccc2)nc(SCc2ccc([N+](=O)[O-])cc2)[nH]c1=O | inactive
24 | O=C(Nc1cccnc1)c1ccc(Cl)cc1[N+](=O)[O-] | inactive
25 | NC(=O)c1ncn([C@@H]2O[C@H](CN=C3NS(=O)(=O)c4ccccc43)[C@@H](O)[C@H]2O)n1 | inactive
26 | O=C(O)c1ccc([N+](=O)[O-])cc1Sc1ccsc1 | inactive
27 | COC(=O)c1cnc(Nc2cc(C)ccc2OC)c2ccccc12 | inactive
28 | CCNc1nc(-c2cc3ccccc3o2)cs1 | inactive
29 | O=C(COC(=O)/C=C/c1cccc(Cl)c1)NCc1cccs1 | inactive
30 | O=C(N/N=C/c1cc2c(cc1Br)OCO2)C1COc2ccccc2O1 (stereo not given) | inactive
31 | CCN(C(=O)COC(=O)Cc1c(F)cccc1Cl)c1c(N)n(Cc2ccccc2)c(=O)[nH]c1=O | inactive
32 | Cc1ccc(COC(=O)CN2C(=O)NC3(CCCC3)C2=O)cc1 | inactive
33 | Cc1cccc(COc2ccccc2/C=N/Nc2ccc([N+](=O)[O-])cc2)c1 | 10.3 µM (active)
34 | NC(=S)NN=C1CCCC(C(F)(F)F)C1 (stereo not given) | inactive
35 | Cc1cccn2c(=O)c3cc(C#N)c(=NC(=O)c4cccnc4)n(CC4CCCO4)c3nc12 (stereo not given) | 13 µM (active)
36 | CCOC(=O)CNC(=O)N1c2ccccc2Sc2ccccc21 | inactive
37 | CC(=O)c1cc(C#N)c(N2CCCCC2)nc1C | inactive
38 | CCOC(=O)C1CCN(CC(=O)Nc2ccc(OC)c(S(=O)(=O)N3CCCCC3)c2)CC1 | inactive
39 | O=C(CN1C(=O)c2ccccc2C1=O)NCc1ccc(C(=O)O)cc1 | inactive
40 | COc1cc(/C=C/CNC[C@H]2O[C@@H](n3cnc(C(N)=O)n3)[C@H](O)[C@@H]2O)ccc1O | inactive
41 | O=C(c1ccc(Cl)cc1)c1ccc(OCC(O)CN2CCCCC2)cc1 (stereo not given) | 5.01 µM (active)
42 | Cc1ccc(S(=O)(=O)N2C3C=CC(C3)C2C(=O)O)cc1 (stereo not given) | inactive
43 | O=C(NCCc1ccccc1)C1CCN(S(=O)(=O)c2ccc(Br)s2)CC1 | inactive
44 | Cc1ccc(C(=O)NCC(c2cccs2)N(C)C)cc1S(=O)(=O)N1CCOCC1 (stereo not given) | inactive

Row | SMILES | Potency
45 | COc1ccccc1N1CC(O)=C(c2nc3ccccc3s2)C1=N | inactive
46 | CCC(=O)c1cc(F)ccc1OCC(=O)Nc1ccc2c(c1)OCCO2 | inactive
47 | COc1cc(C(=O)N2CCN(S(=O)(=O)c3ccc(C(C)C)cc3)CC2)ccc1OCC(=O)N1CCOCC1 | inactive
48 | CN1CCN(CC(O)COCc2ccc3c(c2)OCO3)CC1 (stereo not given) | 20.6 µM (active)
49 | O=C(Nc1ccccc1F)c1ccc(S(=O)(=O)N2CCCCCC2)cc1 | inactive
50 | O=C(NCc1ccccc1CN1CCCC1)c1cccc(S(=O)(=O)Nc2ccc(F)cc2)c1 | inactive
51 | OCC[C@H]1C[C@@H](O)[C@H](O)[C@]2(OCCCc3ccccc32)O1 | inactive
52 | Cc1cccc(N2CCN(c3ccc(NC(=O)/C=C\C(=O)O)cc3)CC2)c1 | inactive
53 | Cc1ccc(CCC(=O)Nc2ncc(Cc3cc(Cl)ccc3Cl)s2)o1 | 1.16 µM (active)
54 | CC(C)(C)c1cnnn1-c1ccc([N+](=O)[O-])cc1 | inactive
55 | COc1ccc(CNC(=O)CN2C(=O)NC3(CCCc4sccc43)C2=O)cc1 (stereo not given) | inactive
56 | Cc1ccc(S(=O)(=O)NCCNC(C)c2ccc(Br)cc2)cc1 (stereo not given) | inactive
57 | O=C(CSc1n[nH]c(=O)n1-c1ccccc1)Nc1ccccc1C(F)(F)F | inactive
58 | COc1ccc(CCNC(=O)Cn2c(=O)n(CC3CCCO3)c(=O)c3ccccc32)cc1OC (stereo not given) | inactive
59 | CC(C)n1ncc2c(C(=O)Nc3ccc(CC#N)cc3)cc(C3CC3)nc21 | inactive
60 | CC(=O)NCCC(=O)Nc1nc(C)c(Cc2ccc3c(c2)OCO3)s1 | inactive
61 | COc1cc(/C=N/O)ccc1OCc1ccc([N+](=O)[O-])cc1 | inactive
62 | CN(C(=O)c1cccc(NC(=O)Cc2cccc(NC(=O)C3CCCN(C(=O)C4CC4)C3)c2)c1)C1CCC1 (stereo not given) | inactive
63 | O=c1cc(N2CCCCC2)c(-c2ccccc2)nn1Cc1cccc(F)c1 | 20.6 µM (active)
64 | COc1ccc(NC(=O)/C(N=Nc2cccc(S(=O)(=O)Nc3ccc(SC(F)F)cc3)c2)=C(\C)O)cc1 | inactive
65 | COc1cccc(CNC(=O)Cc2csc(Nc3nc(=S)[nH]c4ccccc34)n2)c1 | inactive
